Laboratory results taken from the supplement of paper PMC10849652.
About 7,900 targets were measured; listed, in parts, are those with a hit and a random draw of the rest. About 0.6% of all pairs of compound and target were hits. Unmarked numbers belong to inactive results.

Columns and labels:
Assay in all cases: log2 fold change, soluble protein after heating vs DMSO (PISA); higher = thermal stabilisation; K562 cells, 10 uM, 30 min; active = over 0.2 and 3.5 SD of the protein, either way, in both replicates (recomputed)
[1] = compound: CC1=CC=C(C=C1)SC2=C3C=C(SC3=CN=C2)C(=O)N
Outline: (§1)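 Aliquots of K562 cells (2×10^6 cells/mL) treated with 10 μM compound for 30 min were heated for 3 min over 48°C-58°C. After pooling and extraction in PBS with 0.5% NP-40 at 4°C, soluble protein from a 21,000xg, 90 min spin was quantified by TMTpro 16plex LC-MS/MS with channel sums equalised. Thermal stability is expressed against control samples, from duplicates, as a log2 fold change.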

[2] = compound: CCCS(=O)(=O)Nc1ccc(F)c(C(=O)c2c[nH]c3ncc(Cl)cc23)c1F
Outline: as §1

[3] = compound: CCN(CC)Cc1ccc2cc(COC(=O)Nc3ccc(C(=O)NO)cc3)ccc2c1 [givinostat]
Outline: as §1

[4] = compound: CC[C@@H]1C(=O)N(C)c2cnc(Nc3ccc(C(=O)N[C@H]4CC[C@H](N5CCN(CC6CC6)CC5)CC4)cc3OC)nc2N1C(C)C [volasertib]
Outline: as §1

[5] = compound: CC[C@H](C)N1C=C(C2=C(C=C(C=C21)C3=CN=C(C=C3)N4CCNCC4)C(=O)NCC5=C(C=C(NC5=O)C)C)C
Outline: as §1

[6] = compound: CCn1c(C(=O)N(C2CC2)C2CC2)cc2c3c(ncn3C)c(Nc3cc(C)n(C)n3)nc21
Outline: as §1

[7] = compound: CCn1cc(-c2ccnc3[nH]c(-c4cccc(CN(C)C)c4)cc23)c(-c2ccc(NC(=O)N(C)C)cc2)n1
Outline: as §1

[8] = compound: CN1CCC(CNc2ccc3ncc(-c4cccc(OC(F)(F)F)c4)n3n2)CC1
Outline: as §1

[9] = compound: CC1=NC(=CC=C1)C2=C(N=C(N2)C(C)(C)C)C3=CC4=NC=CN=C4C=C3
Outline: as §1

[10] = compound: CN1C2=C(C3=C1C(=O)N(N=C3)CC4=CC(=CC=C4)N)SC(=C2)S(=O)C
Outline: as §1

[11] = compound: CCCCN(Cc1ccc(C(=O)NO)cc1)C(=O)Nc1ccccc1 [Nexturastat A]
Outline: as §1

[12] = compound: CCCS(=O)(=O)Nc1ccc(F)c(C(=O)c2c[nH]c3ncc(-c4ccc(Cl)cc4)cc23)c1F [vemurafenib]
Outline: as §1

[13] = compound: CCCc1cc(C)[nH]c(=O)c1CNC(=O)c1cc(-c2ccnc(N3CCN(C)CC3)c2)cc2c1cnn2C(C)C
Outline: as §1

[14] = compound: CCN(CCCOc1ccc2c(Nc3cc(CC(=O)Nc4cccc(F)c4)[nH]n3)ncnc2c1)CCOP(=O)(O)O [barasertib]
Outline: as §1

[15] = compound: CC[C@@H]1C(=O)N(C)c2cnc(Nc3ccc(C(=O)NC4CCN(C)CC4)cc3OC)nc2N1C1CCCC1
Outline: as §1

[16] = compound: CC[C@H](C)[C@@H](C(=O)N[C@@H]([C@@H](C)O)C(=O)N[C@@H](CC(C)C)C(=O)[C@]1(CO1)C)NC(=O)[C@H]([C@@H](C)CC)N(C)C(=O)C [epoxomicin]
Outline: as §1

[17] = compound: CN(C)CC(=O)Nc1ccc2[nH]c(=O)c3ccccc3c2c1
Outline: as §1

[18] = compound: CN(CCOC1=CC=C(C=C1)C[C@H]2C(=O)NC(=O)S2)C3=CC=CC=N3 (racemic) [rosiglitazone]
Outline: as §1

[19] = compound: CC1=C(C=C(C=C1)NC(=O)C2=CC(=CC=C2)N(C)C)NC(=O)C3=CC=C(C=C3)O
Outline: as §1

[20] = compound: CC1=C(C=C(C=C1)NC(=O)C2=CC(=CC=C2)C(C)(C)C#N)NC3=CC4=C(C=C3)N=CN(C4=O)C
Outline: as §1

Chain of UniProt Q86UU1 (Q86UU1 whole entry, looked up): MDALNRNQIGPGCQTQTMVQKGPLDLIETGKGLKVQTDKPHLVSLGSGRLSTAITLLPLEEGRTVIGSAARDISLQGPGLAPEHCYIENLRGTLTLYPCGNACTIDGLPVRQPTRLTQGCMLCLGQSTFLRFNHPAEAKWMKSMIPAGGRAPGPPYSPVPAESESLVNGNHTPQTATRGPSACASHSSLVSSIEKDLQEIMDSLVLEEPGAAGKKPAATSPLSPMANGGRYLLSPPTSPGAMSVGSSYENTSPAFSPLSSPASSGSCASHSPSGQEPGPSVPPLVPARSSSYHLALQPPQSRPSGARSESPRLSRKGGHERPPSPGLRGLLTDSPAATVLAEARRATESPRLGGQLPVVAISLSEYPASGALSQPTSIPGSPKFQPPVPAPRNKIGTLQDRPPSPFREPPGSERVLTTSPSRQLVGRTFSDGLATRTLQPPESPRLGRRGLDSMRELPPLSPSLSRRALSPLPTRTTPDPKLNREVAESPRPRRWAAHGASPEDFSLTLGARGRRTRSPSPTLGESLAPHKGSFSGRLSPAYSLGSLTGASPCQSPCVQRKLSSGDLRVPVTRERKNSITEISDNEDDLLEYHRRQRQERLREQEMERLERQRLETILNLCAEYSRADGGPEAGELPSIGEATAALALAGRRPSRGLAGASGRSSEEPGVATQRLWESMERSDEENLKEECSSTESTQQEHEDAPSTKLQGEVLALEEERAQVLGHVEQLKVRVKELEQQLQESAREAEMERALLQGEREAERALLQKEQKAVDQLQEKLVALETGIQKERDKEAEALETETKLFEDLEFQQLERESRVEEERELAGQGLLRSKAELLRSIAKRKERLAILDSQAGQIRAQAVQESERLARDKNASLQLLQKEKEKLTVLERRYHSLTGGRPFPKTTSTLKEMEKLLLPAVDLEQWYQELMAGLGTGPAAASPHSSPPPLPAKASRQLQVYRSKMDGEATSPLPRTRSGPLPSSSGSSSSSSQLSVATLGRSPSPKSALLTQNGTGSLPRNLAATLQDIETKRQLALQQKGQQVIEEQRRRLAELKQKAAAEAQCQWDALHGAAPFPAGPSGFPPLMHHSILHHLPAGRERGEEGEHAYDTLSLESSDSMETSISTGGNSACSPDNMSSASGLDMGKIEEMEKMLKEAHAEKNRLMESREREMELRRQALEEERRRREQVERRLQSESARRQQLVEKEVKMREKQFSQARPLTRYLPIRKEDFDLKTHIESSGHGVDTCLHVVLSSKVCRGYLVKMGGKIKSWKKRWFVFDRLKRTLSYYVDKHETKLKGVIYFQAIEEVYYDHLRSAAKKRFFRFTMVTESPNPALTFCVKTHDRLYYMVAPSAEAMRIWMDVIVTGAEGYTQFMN
Chain of UniProt Q8N2W9 (Q8N2W9 whole entry, looked up): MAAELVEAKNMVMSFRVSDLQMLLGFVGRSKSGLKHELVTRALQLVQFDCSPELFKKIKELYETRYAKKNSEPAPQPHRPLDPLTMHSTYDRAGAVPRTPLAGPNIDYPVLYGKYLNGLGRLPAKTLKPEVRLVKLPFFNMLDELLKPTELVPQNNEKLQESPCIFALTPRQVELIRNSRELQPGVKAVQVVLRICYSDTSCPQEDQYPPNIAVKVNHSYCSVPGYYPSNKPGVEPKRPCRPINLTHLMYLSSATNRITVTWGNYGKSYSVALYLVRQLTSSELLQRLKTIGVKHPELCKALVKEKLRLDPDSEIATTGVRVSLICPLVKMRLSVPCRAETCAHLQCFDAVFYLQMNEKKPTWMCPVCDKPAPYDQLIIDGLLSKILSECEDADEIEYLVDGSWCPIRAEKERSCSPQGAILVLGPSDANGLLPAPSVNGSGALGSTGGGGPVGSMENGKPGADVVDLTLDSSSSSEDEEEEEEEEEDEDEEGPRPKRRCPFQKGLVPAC
Chain of UniProt Q504Q3 (Q504Q3 whole entry, looked up): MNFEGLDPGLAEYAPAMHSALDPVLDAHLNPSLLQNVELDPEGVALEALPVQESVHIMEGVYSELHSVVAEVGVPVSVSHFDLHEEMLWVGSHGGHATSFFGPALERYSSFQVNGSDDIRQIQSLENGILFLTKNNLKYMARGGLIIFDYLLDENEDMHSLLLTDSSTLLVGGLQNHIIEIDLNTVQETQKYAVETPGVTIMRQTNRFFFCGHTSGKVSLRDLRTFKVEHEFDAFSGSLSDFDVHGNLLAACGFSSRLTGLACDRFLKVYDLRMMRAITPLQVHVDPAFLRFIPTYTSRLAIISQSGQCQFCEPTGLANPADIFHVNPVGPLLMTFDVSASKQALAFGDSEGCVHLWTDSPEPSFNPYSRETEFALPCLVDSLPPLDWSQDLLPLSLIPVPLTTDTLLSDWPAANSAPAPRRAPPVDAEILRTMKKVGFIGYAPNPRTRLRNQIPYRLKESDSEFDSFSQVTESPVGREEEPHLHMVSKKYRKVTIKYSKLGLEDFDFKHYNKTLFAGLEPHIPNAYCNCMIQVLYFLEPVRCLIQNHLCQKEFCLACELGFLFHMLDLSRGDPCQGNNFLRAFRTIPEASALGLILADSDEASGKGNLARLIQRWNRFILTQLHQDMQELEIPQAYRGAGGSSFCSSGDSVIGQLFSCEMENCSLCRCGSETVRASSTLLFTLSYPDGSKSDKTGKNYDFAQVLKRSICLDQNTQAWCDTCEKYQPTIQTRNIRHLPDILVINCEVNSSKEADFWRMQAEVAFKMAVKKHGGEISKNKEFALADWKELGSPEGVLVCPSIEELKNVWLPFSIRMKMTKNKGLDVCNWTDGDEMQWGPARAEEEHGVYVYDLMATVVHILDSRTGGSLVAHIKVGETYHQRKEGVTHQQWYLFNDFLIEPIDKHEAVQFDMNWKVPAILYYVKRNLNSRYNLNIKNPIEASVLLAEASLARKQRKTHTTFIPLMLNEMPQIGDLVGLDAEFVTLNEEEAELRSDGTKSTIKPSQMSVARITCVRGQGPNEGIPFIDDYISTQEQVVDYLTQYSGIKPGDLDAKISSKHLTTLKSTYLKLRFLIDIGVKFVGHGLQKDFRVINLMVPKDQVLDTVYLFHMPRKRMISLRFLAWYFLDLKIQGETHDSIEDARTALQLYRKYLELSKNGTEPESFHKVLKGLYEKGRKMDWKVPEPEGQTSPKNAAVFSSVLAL
Chain of UniProt Q9NUJ7 (Q9NUJ7 whole entry, looked up): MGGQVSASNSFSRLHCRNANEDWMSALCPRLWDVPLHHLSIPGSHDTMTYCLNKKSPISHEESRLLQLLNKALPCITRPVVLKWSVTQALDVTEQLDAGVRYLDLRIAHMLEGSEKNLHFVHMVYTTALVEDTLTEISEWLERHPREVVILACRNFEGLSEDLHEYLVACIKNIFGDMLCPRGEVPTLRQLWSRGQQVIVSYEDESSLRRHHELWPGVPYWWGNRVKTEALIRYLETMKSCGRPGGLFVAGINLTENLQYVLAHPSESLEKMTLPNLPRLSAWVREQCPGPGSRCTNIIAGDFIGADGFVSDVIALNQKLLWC
Chain of UniProt O43924 (O43924 whole entry, looked up): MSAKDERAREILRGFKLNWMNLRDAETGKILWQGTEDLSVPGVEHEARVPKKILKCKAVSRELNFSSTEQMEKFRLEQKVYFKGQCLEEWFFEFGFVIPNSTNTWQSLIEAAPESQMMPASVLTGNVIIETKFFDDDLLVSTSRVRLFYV
Chain of UniProt Q15126 (Q15126 whole entry, looked up): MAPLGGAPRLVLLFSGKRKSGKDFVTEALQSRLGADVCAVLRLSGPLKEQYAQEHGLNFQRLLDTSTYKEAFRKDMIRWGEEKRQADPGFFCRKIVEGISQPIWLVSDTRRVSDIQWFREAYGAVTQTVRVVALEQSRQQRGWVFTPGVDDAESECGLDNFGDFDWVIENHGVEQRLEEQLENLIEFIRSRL
Chain of UniProt Q13362 (Q13362 whole entry, looked up): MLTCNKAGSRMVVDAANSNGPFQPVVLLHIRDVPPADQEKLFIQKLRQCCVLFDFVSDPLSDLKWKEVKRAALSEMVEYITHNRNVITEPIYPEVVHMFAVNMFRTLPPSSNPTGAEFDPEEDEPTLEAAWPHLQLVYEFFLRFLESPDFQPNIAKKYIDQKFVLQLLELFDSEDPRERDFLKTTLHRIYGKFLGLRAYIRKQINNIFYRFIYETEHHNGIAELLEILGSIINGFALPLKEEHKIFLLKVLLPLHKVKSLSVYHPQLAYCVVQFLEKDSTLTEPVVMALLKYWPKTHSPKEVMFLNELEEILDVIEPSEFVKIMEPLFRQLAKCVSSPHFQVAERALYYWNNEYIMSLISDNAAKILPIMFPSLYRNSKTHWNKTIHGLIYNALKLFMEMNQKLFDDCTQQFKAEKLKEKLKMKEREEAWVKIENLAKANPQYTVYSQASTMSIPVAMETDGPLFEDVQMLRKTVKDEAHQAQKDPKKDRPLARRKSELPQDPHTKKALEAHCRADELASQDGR
Chain of UniProt Q14442 (Q14442 whole entry, looked up): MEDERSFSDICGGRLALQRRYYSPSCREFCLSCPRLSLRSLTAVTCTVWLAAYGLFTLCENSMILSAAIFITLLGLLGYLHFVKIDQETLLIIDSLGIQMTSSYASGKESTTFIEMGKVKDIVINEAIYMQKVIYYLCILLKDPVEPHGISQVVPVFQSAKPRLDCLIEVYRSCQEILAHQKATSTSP
Chain of UniProt Q9UHX1 (Q9UHX1 whole entry, looked up): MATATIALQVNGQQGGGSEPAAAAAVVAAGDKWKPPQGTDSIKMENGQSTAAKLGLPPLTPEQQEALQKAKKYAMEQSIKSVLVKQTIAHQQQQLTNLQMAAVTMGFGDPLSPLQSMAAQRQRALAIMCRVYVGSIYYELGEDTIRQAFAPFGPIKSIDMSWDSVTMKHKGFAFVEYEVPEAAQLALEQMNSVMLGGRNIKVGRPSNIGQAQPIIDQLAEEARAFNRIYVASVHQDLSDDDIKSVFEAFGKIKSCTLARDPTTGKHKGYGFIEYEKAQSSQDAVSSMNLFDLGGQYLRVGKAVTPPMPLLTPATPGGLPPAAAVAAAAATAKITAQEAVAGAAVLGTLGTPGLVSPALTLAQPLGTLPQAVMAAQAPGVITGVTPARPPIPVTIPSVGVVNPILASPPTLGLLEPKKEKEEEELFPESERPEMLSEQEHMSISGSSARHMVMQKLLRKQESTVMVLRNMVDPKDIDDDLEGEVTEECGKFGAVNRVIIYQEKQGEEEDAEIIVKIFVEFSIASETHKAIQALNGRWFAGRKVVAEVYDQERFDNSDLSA

Row | Target | log2 fold change [1] | log2 fold change [2] | log2 fold change [3] | log2 fold change [4] | log2 fold change [5] | log2 fold change [6] | log2 fold change [7] | log2 fold change [8] | log2 fold change [9] | log2 fold change [10] | log2 fold change [11] | log2 fold change [12] | log2 fold change [13] | log2 fold change [14] | log2 fold change [15] | log2 fold change [16] | log2 fold change [17] | log2 fold change [18] | log2 fold change [19] | log2 fold change [20]
1 | PSMC1 (UniProt G3V4X1) | -0.384 | -0.154 | 0.095 | 0.141 | -0.01 | -0.135 | 0.108 | -0.282 |  |  |  |  |  |  |  |  |  |  |  | 
2 | PUM1 (UniProt Q14671) |  |  | 0.08 |  |  | -0.01 | -0.084 | -0.026 | -0.028 | 0.078 |  |  |  |  |  |  |  |  |  | 
3 | PCNX1 (UniProt Q96RV3) | -0.373 | -0.58 (active) |  | 0.132 | -0.004 |  |  |  |  |  | 0.106 | 0.025 | -0.035 | 0.026 | 0.331 | -0.017 | -0.064 | 0.028 |  | 
4 | PIAS4 (UniProt Q8N2W9) | -0.101 | 0.07 |  | -0.406 |  |  | -0.064 | 0.062 | 0.222 | 0.173 | 0.353 |  | 1.31 |  |  | 0.11 |  |  | -0.137 | 
5 | PAN2 (UniProt Q504Q3) |  |  |  |  | 0.167 |  |  |  |  | 0.143 |  | -0.128 |  | 0.088 | 0.101 |  | 0.006 | 0.181 |  | 
6 | PSD3 (UniProt Q9NYI0) | -0.01 | 0.049 |  | -0.108 | 0.061 |  |  |  | 0.023 |  |  | -0.019 | 0.025 |  | -0.019 |  | 0.004 |  | -0.059 | 
7 | PDE6D (UniProt O43924) |  |  | -0.052 |  | -0.179 | 0.26 | -0.29 | 0.061 | -0.117 | -0.096 | 0.15 | -0.022 | -0.028 | 0.002 |  | 0.105 | 0.05 | -0.054 |  | -0.081
8 | PPP1R12B isoform 6 (UniProt O60237) |  |  | 0.252 |  | 0.088 | -0.11 |  |  |  |  |  |  |  | 0.108 |  |  |  | 0.006 |  | 
9 | PSMC3 (UniProt E9PLG2) |  |  |  |  |  |  |  |  | -0.217 | 0.046 | 0.04 | -0.157 | -0.08 | 0.02 |  | -0.273 | -0.238 | 0.043 |  | -0.381
10 | PUF60 isoform 2 (UniProt Q9UHX1) | 0.199 | 0.35 |  | -0.372 |  |  |  |  |  | -0.259 |  | 0.135 | 0.123 | 0.095 |  |  | 0.067 | -0.011 | 0.04 | 
11 | PLCXD1 (UniProt Q9NUJ7) |  |  |  |  |  |  |  |  |  |  |  |  |  | -0.003 |  |  |  | 0.009 | 0.05 | 
12 | PIGH (UniProt Q14442) | 0.027 | -0.025 | -0.011 | -0.008 |  | 0.022 | -0.038 | 0.051 | 0 | 0.115 | 0.141 | 0 | -0.069 | -0.219 | 0.06 | -0.128 | 0.013 | 0.058 | 0.001 | 
13 | PSMA3 (UniProt H0YJ03) | 0.019 | -0.134 |  | 0.076 |  |  |  |  | -0.194 | 0.027 |  | -0.145 |  |  | 0.115 |  | -0.04 |  | 0.019 | 
14 | PHLDB1 isoform 2 (UniProt Q86UU1) | 0.047 | 0.016 | -0.012 | -0.222 | -0.06 | -0.02 | -0.04 | -0.585 (active) | 0.047 | -0.022 | 0.045 | 0.031 | 0.14 | 0.117 | -0.03 | 0.061 | -0.034 | 0.055 | 0.01 | 
15 | PRR14L (UniProt Q5THK1) | -0.039 | -0.038 |  | 0.218 | -0.088 |  | 0.006 | 0.073 |  |  |  | -0.62 (active) |  |  |  |  | -0.134 |  |  | 
16 | PPP2R5C isoform 2 (UniProt Q13362) |  |  | 0.048 |  |  | -0.099 |  |  | 0.022 |  |  |  | -0.016 | 0.055 | -0.209 |  |  | 0.009 | -0.047 | 
17 | PMVK (UniProt Q15126) |  |  | -0.068 |  | 0.069 | 0.028 | 0.142 | 0.057 |  | 0.036 | 0.085 | -0.041 | 0.016 | 0.014 |  | 0.003 | 0.018 | 0.067 |  | 0.006
